Test results taken from PubChem BioAssay (NCATS).
Results filed as inconclusive are left out. Values without a mark were called inactive. The source made the active and inactive calls. Calls follow the shape of the dose curve; as a rule, active = well fitted curve in the direction sought with a large enough effect; inconclusive = small, poorly fitted or top-dose-only effect, or another doubt; inactive = no such curve, though single readings can be large; an effect the other way counts as inactive or inconclusive.

Experiment: qHTS for activators of dead-cell proteases activity screened against the NCATS CANVASS Library (AID 1347392);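 also: luminescence from protease leaking out of membrane-damaged cells cleaving impermeant substrate; 0% is about no effect; rising signal means more cytotoxicity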
Settings: HepG2 cytotoxicity, dead-cell protease luminescence, 5 h; series mostly up to 46.1 µM; activation (cytotoxicity): at the top concentration
In short: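 HepG2 cells, 2000/well, attached 18 h at 37C, then exposed to compounds (11-point qHTS) for 5 h. Dead-cell protease release read as luminescence from cell-impermeant AAF-aminoluciferin substrate after 15 min at room temperature.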

Row | Structure (SMILES) | activation (cytotoxicity) [%]
1 | COC(=O)[C@@H]1[C@H]2C[C@H]3c4[nH]c5ccccc5c4CCN3C[C@@H]2CC[C@@H]1O | 1.6
2 | O=C(O)C(O)Cc1ccc(O)c(O)c1 (configuration not stated) | 1.79
3 | O=c1cc(-c2ccccc2)oc2cc(O)c(O)c(O)c12 | 0.93

Experiment: Vero-766 cells viability qHTS against the NCATS CANVASS Library: Counterscreen for Zika virus inhibition assay (AID 1347394); also: % is scaled to controls: 0 for no effect and ±100 for the full control effect; nearly all actives have a fitted effect of over 60% in size
Settings: Vero 766 viability, CellTiter-Glo luminescence, 72 h; series mostly up to 46.1 µM; activity change, negative = cytotoxic: at the top concentration
Source text: Natural products and their derivatives continue to be wellsprings of nascent therapeutic potential. However, many laboratories have limited resources for biological evaluation, leaving their previously isolated or synthesized compounds largely or completely untested. To address this issue, the Canvass library of natural products was assembled (https://tripod.nih.gov/canvass), in collaboration with academic and industry researchers, for quantitative high-throughput screening (qHTS) across a diverse set of cell-based and biochemical assays. The pure (>85% purity by liquid chromatography/mass spectrometry [LC/MS]) Canvass library of 346 natural products were submitted by 45 academic laboratories and companies around the world. We collected pure natural products to circumvent deconvolution and structure elucidation due to time and resource limitations. The library was formatted into 1536-well plates and evaluated in 50 qHTS (in an 11-pnt concentration series) bioassays with broad scope of disease-relevant mechanisms. The resulting data set from 50 different assays was then systematically analyzed to identify overall trends and specific natural products with interesting biological activities. Reported herein are the results of each individual qHTS and their corresponding assay protocol. The vero cell viability assay was performed in the absence of Zika virus utilizing Cell Titer Glo to eliminate toxic compounds. A decrease in the luminescence signal is caused by cytotoxic compounds. National Center for Advancing Translational Sciences (NCATS), Rockville, MD National Institute of Health (NIH), Bethesda, Maryland
Zika-counterscreen assay protocol: 1. In a white-solid bottom, 1536-well tissue culture plate (Corning 7494), 3 uL of Vero 766 cells derived (African Green Monkey) were dispensed into columns 1, 2, and 5 - 48 using a Multidrop Combi (Thermo Fisher Scientific) at a final concentration of 1000 cells / well. […] Luminescence signal was obtained via the ViewLux plate reader (Perkin Elmer) using the clear emission filter and 1x binning, 2 seconds exposure settings.

Row | Structure (SMILES) | activity change, negative = cytotoxic [%]
4 | COC(=O)[C@@H]1[C@H]2C[C@H]3c4[nH]c5ccccc5c4CCN3C[C@@H]2CC[C@@H]1O | 6.7
5 | O=C(O)C(O)Cc1ccc(O)c(O)c1 (configuration not stated) | -7.12
6 | O=c1cc(-c2ccccc2)oc2cc(O)c(O)c(O)c12 | -0.718

Experiment: qHTS for inhibitors of Wild type Zika virus screened against the NCATS CANVASS Library (AID 1347396);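 also: ATP luminescence of surviving cells so rescue from viral cell killing; % is scaled to controls: 0 for no effect and ±100 for the full control effect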
Settings: Vero cells, Zika virus CPE, CellTiter-Glo, 72 h; series mostly up to 45.9 µM; activity change, negative = antiviral: at the top concentration
In short: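 Protection against wild-type Zika cytopathic effect is measured in African green monkey Vero 766 cells exposed to an 11-point compound series. Surviving cells are quantified by CellTiter Glo luminescence after 72 h.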

Row | Structure (SMILES) | activity change, negative = antiviral [%]
7 | COC(=O)[C@@H]1[C@H]2C[C@H]3c4[nH]c5ccccc5c4CCN3C[C@@H]2CC[C@@H]1O | 3.43
8 | O=C(O)C(O)Cc1ccc(O)c(O)c1 (configuration not stated) | 4.12
9 | O=c1cc(-c2ccccc2)oc2cc(O)c(O)c(O)c12 | 26.8

Experiment: Viability qHTS for inhibitors of the SERCaMP assay screened against the NCATS CANVASS Library (AID 1347400); also: % is scaled to controls: 0 for no effect and ±100 for the full control effect; nearly all actives have a fitted effect of over 70% in size
Settings: SH-SY5Y SERCaMP cells viability, CellTiter-Glo, 48 h; series mostly up to 92.2 µM; activity change, negative = cytotoxicity: at the top concentration
In short: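 SH-SY5Y SERCaMP MJH297 cells, 1000/well; 4 h settle, 37C/5% CO2; pin-transferred cpds; 48 h; CellTiter-Glo lum. Pos ctrl bortezomib 0.0001 - 4.6 uM.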

Row | Structure (SMILES) | activity change, negative = cytotoxicity [%]
10 | COC(=O)[C@@H]1[C@H]2C[C@H]3c4[nH]c5ccccc5c4CCN3C[C@@H]2CC[C@@H]1O | -9.7
11 | O=C(O)C(O)Cc1ccc(O)c(O)c1 (configuration not stated) | -8.37
12 | O=c1cc(-c2ccccc2)oc2cc(O)c(O)c(O)c12 | -1.24

Experiment: Redox Reaction Profiling qHTS: Assay Interference Panel against the NCATS CANVASS Library (AID 1347401); also: potency is read from the fitted curve at half-maximal effect;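 as to activation (redox signal): 100% = activation by 2 µM chloranil control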
Settings: resazurin-DTT redox cycling, fluorescence, 15 min; series mostly up to 57.1 µM; activation (redox signal): at the top concentration
In short: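 Compounds in 11-point series incubated with 5 uM resazurin and 200 uM DTT in 50 mM HEPES pH 7.3, 50 mM NaCl. Resorufin fluorescence (Ex 525/Em 598) read before and after 15 min in the dark.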

Row | Structure (SMILES) | activation (redox signal) [%] | Potency
13 | COC(=O)[C@@H]1[C@H]2C[C@H]3c4[nH]c5ccccc5c4CCN3C[C@@H]2CC[C@@H]1O | -16.7 | –
14 | O=C(O)C(O)Cc1ccc(O)c(O)c1 (configuration not stated) | – | 15.2 µM (active)
15 | O=c1cc(-c2ccccc2)oc2cc(O)c(O)c(O)c12 | -28.6 | –

Experiment: qHTS to identify inhibitors of the type 1 interferon - major histocompatibility complex class I in skeletal muscle: primary screen against the NCATS LOPAC collection (AID 1347405);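 also: lytic HiBiT luminescence reporting HLA-B protein level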; also: potency is read from the fitted curve at half-maximal effect; as to activity change, negative = inhibition: % is scaled to controls: 0 for no effect and ±100 for the full control effect
Settings: iHSKM muscle cells, IFN-b-induced MHC-I HiBiT luminescence, 24 h; series mostly up to 45.9 µM; activity change, negative = inhibition: at the top concentration
In short: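 Luminescence from HiBiT fused to endogenous HLA-B in CRISPR-engineered human myoblasts served as the read-out. Cells received 4.0 ng/ml IFN-beta plus compound (seven concentrations, 1:4.3 steps, highest 46 uM final) for 24 hrs before lytic detection.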

Row | Structure (SMILES) | activity change, negative = inhibition [%] | Potency
16 | CCN(CC)CCOC(=O)c1ccc(N)cc1 | -15 | –
17 | NCCS | -4.61 | –
18 | CC(=O)N[C@@H](CS)C(=O)O | -25.8 | –
19 | CC(C)NCC(O)COc1cccc2[nH]ccc12 (configuration not stated) | 1.29 | –
20 | COC(=O)[C@@H]1[C@H]2C[C@H]3c4[nH]c5ccccc5c4CCN3C[C@@H]2CC[C@@H]1O | -22.4 | –
21 | CC(=O)O[C@]1(C(C)=O)CC[C@H]2[C@@H]3C=C(Cl)C4=CC(=O)[C@@H]5C[C@@H]5[C@]4(C)[C@H]3CC[C@@]21C | -8.71 | –
22 | O=C(O)CCc1nc(-c2ccccc2)c(-c2ccccc2)o1 | 8.2 | –
23 | CCN1CCC[C@H]1CNC(=O)c1cc(S(N)(=O)=O)ccc1OC | -4.07 | –
24 | O=C1NC(=O)C(c2ccccc2)(c2ccccc2)N1 | -14 | –
25 | COc1ccccc1N1CCN(CCCNc2cc(=O)n(C)c(=O)n2C)CC1 | -5.85 | –
26 | O=C(NCCN1CCOCC1)c1ccc(Cl)cc1 | 4.89 | –
27 | CCN(CC)C(=O)c1ccc(O)c(OC)c1 | -1.9 | –
28 | Clc1ccc(Cn2c(CN3CCCC3)nc3ccccc32)cc1 | -2.24 | –
29 | CCn1cc(C(=O)O)c(=O)c2ccc(C)nc21 | 11.7 | –
30 | CN(C)CCC(c1ccccc1)c1ccccn1 (configuration not stated) | -8.51 | –
31 | C[N+](C)(C)CCCCCC[N+](C)(C)C | – | inactive
32 | COc1cccc(-c2cc(=O)c3ccccc3o2)c1N | -17.4 | –
33 | O=C1NCC2(CCN(CCc3ccccc3)CC2)O1 | -3.34 | –
34 | Cc1cccc(C)c1OCC(C)N (configuration not stated) | 5.64 | –
35 | CC(=O)CCCCn1c(=O)c2c(ncn2C)n(C)c1=O | 2.18 | –
36 | CC(=O)c1ccc(S(=O)(=O)NC(=O)NC2CCCCC2)cc1 | -15.6 | –
37 | COc1ccc(Cc2nccc3cc(OC)c(OC)cc23)cc1OC | -27.5 | –
38 | CCCCC1C(=O)N(c2ccccc2)N(c2ccccc2)C1=O | – | 15.8 µM (active)

Experiment: qHTS to identify inhibitors of the type 1 interferon - major histocompatibility complex class I in skeletal muscle: primary screen against the NCATS Pharmaceutical Collection (AID 1347407);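 also: luminescence of HiBiT knocked into endogenous HLA-B as interferon-induced MHC class I level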; also: potency is read from the fitted curve at half-maximal effect; as to activity change, negative = inhibition: % is scaled to controls: 0 for no effect and ±100 for the full control effect
Settings: human skeletal muscle cells, IFN-b-induced MHC-I HiBiT luminescence, 24 h; series mostly up to 45.9 µM; activity change, negative = inhibition: at the top concentration
In short: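 Immortalized human myoblasts (C25cl48) with HiBiT knocked into endogenous HLA-B*08:01 were stimulated with 4.0 ng/ml IFN-beta and treated with compounds ([…] top 46 uM) for 24 hrs at 37 C. HiBiT lytic luminescence read.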

Row | Structure (SMILES) | activity change, negative = inhibition [%] | Potency
39 | COc1ccc2cccc(CCNC(C)=O)c2c1 | -1.15 | –
40 | CCN(CC)CCOC(=O)c1ccc(N)cc1 | 10.1 | –
41 | CC1=C(/C=C/C(C)=C/C=C/C(C)=C/C(=O)Nc2ccc(O)cc2)C(C)(C)CCC1 | -23 | –
42 | OC[C@@H](O)[C@H](O)[C@H](O)[C@@H](O)CO | – | inactive
43 | O=C(CCCCCCC(=O)Nc1ccccc1)NO | – | 4.19 µM (active)
44 | NCCS | -0.499 | –
45 | COc1cc2ncnc(Nc3ccc(F)c(Cl)c3)c2cc1OCCCN1CCOCC1 | -22.3 | –
46 | O=C(O)Cc1cccc2ccccc12 | – | inactive
47 | C[N+](C)(C)CC(=O)O | -7.82 | –
48 | CC(=O)N[C@@H](CS)C(=O)O | 5.83 | –
49 | O=C(O)c1cc(-c2ccccc2)nc2ccccc12 | – | inactive
50 | CC(C)NCC(O)COc1cccc2[nH]ccc12 (configuration not stated) | 0.809 | –
51 | COC(=O)[C@@H]1[C@H]2C[C@H]3c4[nH]c5ccccc5c4CCN3C[C@@H]2CC[C@@H]1O | -20.8 | –
52 | CN1C[C@H]2c3ccccc3Oc3ccc(Cl)cc3[C@@H]2C1 | 2.54 | –
53 | CC(=O)O[C@]1(C(C)=O)CC[C@H]2[C@@H]3C=C(Cl)C4=CC(=O)[C@@H]5C[C@@H]5[C@]4(C)[C@H]3CC[C@@]21C | -4.16 | –
54 | O=C(O)CCc1nc(-c2ccccc2)c(-c2ccccc2)o1 | -6.29 | –
55 | CCN1CCC[C@H]1CNC(=O)c1cc(S(N)(=O)=O)ccc1OC | 8.08 | –

Row | Structure (SMILES) | activity change, negative = inhibition [%] | Potency
56 | O=C1NC(=O)C(c2ccccc2)(c2ccccc2)N1 | -11.5 | –
57 | COc1ccccc1N1CCN(CCCNc2cc(=O)n(C)c(=O)n2C)CC1 | -4.04 | –
58 | O=C(NCCN1CCOCC1)c1ccc(Cl)cc1 | 9.33 | –
59 | C[C@@H](O)[C@H]1C(=O)N2C(C(=O)O)=C(S[C@@H]3CN[C@H](C(=O)N(C)C)C3)[C@H](C)[C@H]12 | – | inactive
60 | CC[C@]1(O)C[C@@H]2CN(CCc3c([nH]c4ccccc34)[C@@](C(=O)OC)(c3cc4c(cc3OC)N(C)[C@H]3[C@@](O)(C(=O)OC)[C@H](OC(C)=O)[C@]5(CC)C=CCN6CC[C@]43[C@@H]65)C2)C1 | -22.4 | –
61 | CN(C)c1cc(NC(=O)CNC(C)(C)C)c(O)c2c1C[C@@H]1C[C@H]3[C@H](N(C)C)C(=O)C(C(N)=O)=C(O)[C@@]3(O)C(=O)C1=C2O | 3.06 | –
62 | CCN(CC)C(=O)c1ccc(O)c(OC)c1 | -2.22 | –
63 | COC[C@@H](c1ccc(C(F)(F)F)cc1)N1CCN(C2(C)CCN(C(=O)c3c(C)ncnc3C)CC2)C[C@H]1C | -3.1 | –
64 | Clc1ccc(Cn2c(CN3CCCC3)nc3ccccc32)cc1 | -23.8 | –
65 | CCn1cc(C(=O)O)c(=O)c2ccc(C)nc21 | -10.8 | –
66 | CN(C)CCC(c1ccccc1)c1ccccn1 (configuration not stated) | -4.13 | –
67 | C[N+](C)(C)CCCCCC[N+](C)(C)C | 3.01 | –
68 | N#C[C@H]1C[C@H]2C[C@@H]2N1C(=O)[C@@H](N)C12CC3CC(CC(O)(C3)C1)C2 | -10.4 | –
69 | O=C1NCC2(CCN(CCc3ccccc3)CC2)O1 | 13.1 | –
70 | Cc1cccc(C)c1OCC(C)N (configuration not stated) | 13.2 | –
71 | CC(=O)CCCCn1c(=O)c2c(ncn2C)n(C)c1=O | -2.18 | –
72 | CC(=O)c1ccc(S(=O)(=O)NC(=O)NC2CCCCC2)cc1 | -4.25 | –
